Laboratory results as given in PubChem BioAssay (NCATS).
Inconclusive results are not listed. Active and inactive are the calls of the source. Unless noted, the call rests on the fitted dose curve; in most records, active means well fitted curve in the direction sought with a large enough effect; inconclusive means small, poorly fitted or top-dose-only effect, or another doubt; inactive means no such curve, though single readings can be large; an effect the other way counts as inactive or inconclusive.

Experiments:
[1] = system: NIH3T3; assay: qHTS assay to identify novel small-molecules to repurpose for Merkel cell carcinoma treatment (AID 1296009); details: MCC and control cell lines, CellTiter-Glo viability, 72 h; at 44.8 µM (top of the series) unless noted; further: nearly all actives have a fitted effect of over 60% in size
Method in brief: (§1)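 Cells were incubated with compound for 72 hr at 37 degree celsius before CellTiter-Glo addition. Luminescence was normalized with no-cell wells as full cytotoxicity and DMSO as baseline.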

[2] = system: UISO; assay: as above; details: MCC and control cell lines, CellTiter-Glo viability, 72 h; series mostly up to 46 µM
Method in brief: as §1

[3] = system: WaGa; assay: as above; details: MCC and control cell lines, CellTiter-Glo viability, 72 h; series mostly up to 46 µM
Method in brief: as §1

[4] = system: C33A; assay: Primary qHTS to identify gynecologic anti-cancer compounds using libraries of approved drugs and bioactive compounds (AID 1345084); details: Gynecologic cancer cell panel viability, ATPlite luminescence, 48 h; series mostly up to 57.5 µM; further: on the % scale 0 is the no-effect control and ±100 the full control effect; nearly all actives have a fitted effect of over 55% in size
Method in brief: (§2)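 Luminescence from the ATPlite ATP-monitoring reagent indicates viable cell number; lower signal means cytotoxicity. Cells received compound 16 h after seeding and were exposed for 48 h across five concentrations.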

[5] = system: CAOV3; assay: as above; details: Gynecologic cancer cell panel viability, ATPlite luminescence, 48 h; series mostly up to 57.5 µM
Method in brief: as §2

[6] = system: CASKI; assay: as above; details: Gynecologic cancer cell panel viability, ATPlite luminescence, 48 h; series mostly up to 57.5 µM
Method in brief: as §2

[7] = system: Es-2; assay: as above; details: Gynecologic cancer cell panel viability, ATPlite luminescence, 48 h; series mostly up to 57.5 µM
Method in brief: as §2

[8] = system: HeLa; assay: as above; details: Gynecologic cancer cell panel viability, ATPlite luminescence, 48 h; series mostly up to 57.5 µM
Method in brief: as §2

[9] = system: Hek293T; assay: as above; details: Gynecologic cancer cell panel viability, ATPlite luminescence, 48 h, control line for the selectivity index; series mostly up to 57.5 µM
Method in brief: as §2

[10] = system: JEG-3; assay: as above; details: Gynecologic cancer cell panel viability, ATPlite luminescence, 48 h; series mostly up to 57.5 µM
Method in brief: as §2

[11] = system: OV90; assay: as above; details: Gynecologic cancer cell panel viability, ATPlite luminescence, 48 h; series mostly up to 57.5 µM
Method in brief: as §2

[12] = system: PA-1; assay: as above; details: Gynecologic cancer cell panel viability, ATPlite luminescence, 48 h; series mostly up to 57.5 µM
Method in brief: as §2

[13] = system: SKOV3; assay: as above; details: Gynecologic cancer cell panel viability, ATPlite luminescence, 48 h; series mostly up to 57.5 µM
Method in brief: as §2

[14] = system: Tov-21-G; assay: as above; details: Gynecologic cancer cell panel viability, ATPlite luminescence, 48 h; series mostly up to 57.5 µM
Method in brief: as §2

[15] = system: Tov112D; assay: as above; details: Gynecologic cancer cell panel viability, ATPlite luminescence, 48 h; series mostly up to 57.5 µM
Method in brief: as §2

[16] = Drug repurposing screens with cells derived from glioblastoma tumor samples (AID 1345199); details: GBM patient neurospheres viability, ATP luminescence, 48 h; further: nearly all actives have a fitted effect of over 40% in size; further: potency means the concentration at half of the fitted maximal effect; on activity, negative = cell killing: on the % scale 0 is the no-effect control and ±100 the full control effect
Method in brief: (§3)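 Four patient lines of CD133+ GBM neurospheres were screened at several concentrations; hits were retested in those lines plus three slower-growing GBM lines, using 48-hour treatment and ATP-based viability.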

[17] = system: astro; assay: as above; details: viability, ATP luminescence, 48 h; series mostly up to 45.9 µM
Method in brief: as §3

[18] = molecular target: Nuclear receptor subfamily 1 group I member 2 (Rattus norvegicus) (UniProt Q9R1A7); assay: qHTS assay for small molecule activators of the rat pregnane X receptor (rPXR) signaling pathway (AID 651751; call rule not given here; further: 0% is about no effect); details: rPXR reporter cells, luciferase (One-Glo), 24 h
Sequence of Nuclear receptor subfamily 1 group I member 2 (Rattus norvegicus) (Q9R1A7 whole entry, looked up): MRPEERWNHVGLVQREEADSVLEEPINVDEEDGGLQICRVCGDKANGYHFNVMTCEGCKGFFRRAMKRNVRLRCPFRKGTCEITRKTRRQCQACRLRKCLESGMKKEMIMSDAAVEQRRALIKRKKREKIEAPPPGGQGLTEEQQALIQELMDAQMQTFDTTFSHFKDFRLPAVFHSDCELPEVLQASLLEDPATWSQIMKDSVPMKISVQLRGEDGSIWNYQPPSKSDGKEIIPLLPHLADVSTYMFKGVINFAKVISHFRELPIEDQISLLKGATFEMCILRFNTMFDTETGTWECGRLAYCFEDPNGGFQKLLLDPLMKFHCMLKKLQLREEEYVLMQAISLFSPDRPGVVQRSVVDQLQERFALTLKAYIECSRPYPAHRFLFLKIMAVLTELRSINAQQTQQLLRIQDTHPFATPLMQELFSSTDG

[19] = at 45.9 µM (top of the series), tumour line B
[20] = at 45.9 µM (top of the series), tumour line D
[21] = at 46 µM (top of the series), tumour line A

CC(=O)[C@H]1CC[C@H]2[C@@H]3CC[C@H]4C[C@](C)(O)CC[C@]4(C)[C@H]3CC[C@]12C
inactive: outcome [1] | Potency [2] | Potency [3] | Potency [4] | Potency [5] | Potency [6] | Potency [7] | Potency [8] | Potency [9] | Potency [10] | Potency [11] | Potency [12] | Potency [13] | Potency [14] | Potency [15] | activity, negative = cell killing [16, 19] -20.7%

Cn1cc(C2=C(c3cn(C4CCN(Cc5ccccn5)CC4)c4ccccc34)C(=O)NC2=O)c2ccccc21
active: Potency ([16]; tumour line A) 2.51 µM | Potency ([16]; tumour line D) 20 µM
inactive: outcome [1] | Potency [2] | Potency [3] | Potency [4] | Potency [5] | Potency [6] | Potency [7] | Potency [8] | Potency [9] | Potency [10] | Potency [11] | Potency [12] | Potency [13] | Potency [14] | Potency [15] | activity, negative = cell killing [16, 19] 31.3%

CC(C)(N)Cc1ccc(Cl)cc1
inactive: outcome [1] | Potency [2] | Potency [3] | Potency [4] | Potency [5] | Potency [6] | Potency [7] | Potency [8] | Potency [9] | Potency [11] | Potency [12] | Potency [13] | Potency [14] | Potency [15] | activity, negative = cell killing [16, 19] -10.8% | activity, negative = cell killing [16, 20] -8.85%

Oc1ccccc1-c1ccccc1
inactive: outcome [1] | Potency [2] | Potency [3] | Potency [4] | Potency [5] | Potency [6] | Potency [7] | Potency [8] | Potency [9] | Potency [10] | Potency [11] | Potency [12] | Potency [13] | Potency [14] | Potency [15] | activity, negative = cell killing [16, 19] -14.5% | activity, negative = cell killing [16, 20] -15.4% | activity, negative = cell killing [16, 21] -19.2% | Potency [17] | max response [18] -0.588% [middle of 4 runs]

CC(=O)[C@H]1CC[C@H]2[C@@H]3CC[C@H]4C[C@H](O)CC[C@]4(C)[C@H]3C(=O)C[C@]12C
inactive: outcome [1] | Potency [2] | Potency [3] | Potency [4] | Potency [5] | Potency [6] | Potency [7] | Potency [8] | Potency [9] | Potency [11] | Potency [12] | Potency [13] | Potency [14] | Potency [15] | activity, negative = cell killing [16, 19] -8.44% | activity, negative = cell killing [16, 20] -5.23% | Potency [17]

Cc1cc(SCc2sc(-c3ccc(C(F)(F)F)c(F)c3)nc2C)ccc1OCC(=O)O
inactive: outcome [1] | Potency [2] | Potency [3] | Potency [4] | Potency [5] | Potency [6] | Potency [7] | Potency [8] | Potency [9] | Potency [11] | Potency [12] | Potency [14] | Potency [15] | max response [18] 13%

CCN(CC)C(=O)N[C@@H]1C=C2c3cccc4[nH]cc(c34)C[C@@H]2N(C)C1
inactive: outcome [1] | Potency [2] | Potency [3] | Potency [4] | Potency [5] | Potency [6] | Potency [7] | Potency [8] | Potency [9] | Potency [11] | Potency [12] | Potency [13] | Potency [14] | Potency [15] | activity, negative = cell killing [16, 19] -7.53% | activity, negative = cell killing [16, 20] -22.7% | Potency [17]

C#CCN(C)[C@H](C)Cc1ccccc1
inactive: outcome [1] | Potency [2] | Potency [3] | Potency [4] | Potency [5] | Potency [6] | Potency [7] | Potency [8] | Potency [9] | Potency [10] | Potency [11] | Potency [12] | Potency [14] | Potency [15] | activity, negative = cell killing [16, 19] -10.5% | activity, negative = cell killing [16, 20] -14.3% | activity, negative = cell killing [16, 21] -47.6% | Potency [17]

C=C1CC[C@@]2(O)[C@H]3Cc4ccc(O)c5c4[C@@]2(CCN3CC2CC2)[C@H]1O5
inactive: outcome [1] | Potency [2] | Potency [3] | Potency [4] | Potency [5] | Potency [6] | Potency [7] | Potency [8] | Potency [9] | Potency [11] | Potency [12] | Potency [13] | Potency [14] | Potency [15] | activity, negative = cell killing [16, 19] -11% | activity, negative = cell killing [16, 20] 5.06%

Clc1cccc(N2CCNCC2)c1
inactive: outcome [1] | Potency [2] | Potency [3] | Potency [4] | Potency [5] | Potency [6] | Potency [7] | Potency [8] | Potency [9] | Potency [11] | Potency [12] | Potency [13] | Potency [14] | Potency [15] | activity, negative = cell killing [16, 19] -20%
active: Potency ([16]; tumour line A) 35.5 µM

Cc1ccc2c(c1)C1CN(C)CCC1N2 (stereo not drawn)
inactive: outcome [1] inactive [at 17.4 µM] | Potency [2] | Potency [3] | Potency [4] | Potency [5] | Potency [6] | Potency [7] | Potency [8] | Potency [9] | Potency [11] | Potency [12] | Potency [13] | Potency [14] | Potency [15] | activity, negative = cell killing [16, 19] -7.68% | activity, negative = cell killing [16, 20] -17.4% | Potency [17]

Cc1ccc(S(=O)(=O)N[C@@H](CCCCN)C(=O)CCl)cc1
inactive: outcome [1] | Potency [2] | Potency [3] | Potency [4] | Potency [5] | Potency [6] | Potency [7] | Potency [8] | Potency [9] | Potency [11] | Potency [12] | Potency [13] | Potency [14] | Potency [15] | activity, negative = cell killing [16, 19] -22.5% | Potency [17]

CCCN1CCC[C@@H]2Cc3[nH]ncc3C[C@H]21
inactive: outcome [1] | Potency [2] | Potency [3] | Potency [4] | Potency [5] | Potency [6] | Potency [7] | Potency [8] | Potency [9] | Potency [10] | Potency [11] | Potency [12] | Potency [13] | Potency [14] | Potency [15] | activity, negative = cell killing [16, 19] -3.57% | activity, negative = cell killing [16, 20] -3.31%
